Measured values: PubChem BioAssay (EPA / NIEHS)
Results filed as inconclusive are left out. Calls of active or inactive are those of the source. The calls were made as follows: active = hit-call score of the fitted dose curve at least 0.9, where 1 is the maximum; inconclusive = response in the unintended direction; inactive = score below 0.9.

molecular target: Oxysterols receptor LXR-alpha (Homo sapiens) (UniProt Q13133); assay: ATG_LXRa_TRANS: Attagene TRANS-FACTORIAL HepG2 Assay for human Liver X Receptor alpha (LXRa) (AID 2282980); settings: HepG2 Attagene TRANS reporter, LXRa transactivation
Protocol: ATG_TRANS is a cell-based, multiplexed-readout assay that uses HepG2, a human liver cell line, with measurements taken at 24 hours after chemical dosing in a 24-well plate.ATG_LXRa_TRANS is one of 30 assay component(s) measured or calculated from the ATG_TRANS assay. It is designed to make measurements of mRNA induction, a form of inducible reporter, as detected with fluorescence intensity signals by Reverse transcription polymerase chain reaction (RT-PCR) and Capillary electrophoresis technology.Data from the assay component ATG_LXRa_TRANS was analyzed into 1 assay endpoint. This assay endpoint, ATG_LXRa_TRANS, was analyzed in the positive analysis fitting direction relative to DMSO as the negative control and baseline of activity. Using a type of inducible reporter, measures of mRNA for gain-of-signal activity can be used to understand the reporter gene at the transcription factor-level as they relate to the gene NR1H3. Furthermore, this assay endpoint can be referred to as a primary readout, because this assay has produced multiple assay endpoints where this one serves a reporter gene function. To generalize the intended target to other relatable targets, this assay endpoint is annotated to the nuclear receptor intended target family, where the subfamily is non-steroidal.
Human liver HepG2 cells are transiently transfected with multiple reporter transcription units (MRTUs) in 6-well plates using FuGene 6 reagent (Roche; 3 ml FuGene/1 mg DNA). The MRTU constructs are regulated by a cis-regulating element (promoter). […] A major difference between the CIS and TRANS system is that in CIS activities of endogenous TFs are measured, whereas the TRANS assay evaluates changes in activities of exogenous, chimeric NR-Gal4 proteins. […] At the end of 24 hour incubation, total RNA was isolated using TriZol reagent (Invitrogen). The isolated RNA is then reverse-transcribed using oligo(dT) primer and Mo-MLV reverse transcriptase (Invitrogen) with DNAse I (Ambion) treatment for 30 min. The one-tenth of the produced cDNA was amplified by PCR using Taq DNA polymerase (Invitrogen) and two reporter sequence-specific primers. The PCR products were fluorescently labeled by primer extension with 6-arboxyfluorescein (6-FAM) 5'-labeled reporter sequence-specific primer (2 min at 95 C, 20 s at 68 C and 10 min at 72 C) and these products were digested with 5U of HpaI (New England Biolabs) for 2h at 37 C. The fragments were purified using Qiaquick PCR columns (Qiagen), analyzed on an ABI 3130xL genetic analyzer (Applied Biosystems) with peak positions identified by using a set of X-rhodamine (ROX)-labeled MapMarker1000 molecular weight standards (BioVentures). The raw capillary electrophoresis data was processed using Attagraph software (Attagene).

Oxysterols receptor LXR-alpha (Homo sapiens), sequence (Q13133 whole entry, looked up): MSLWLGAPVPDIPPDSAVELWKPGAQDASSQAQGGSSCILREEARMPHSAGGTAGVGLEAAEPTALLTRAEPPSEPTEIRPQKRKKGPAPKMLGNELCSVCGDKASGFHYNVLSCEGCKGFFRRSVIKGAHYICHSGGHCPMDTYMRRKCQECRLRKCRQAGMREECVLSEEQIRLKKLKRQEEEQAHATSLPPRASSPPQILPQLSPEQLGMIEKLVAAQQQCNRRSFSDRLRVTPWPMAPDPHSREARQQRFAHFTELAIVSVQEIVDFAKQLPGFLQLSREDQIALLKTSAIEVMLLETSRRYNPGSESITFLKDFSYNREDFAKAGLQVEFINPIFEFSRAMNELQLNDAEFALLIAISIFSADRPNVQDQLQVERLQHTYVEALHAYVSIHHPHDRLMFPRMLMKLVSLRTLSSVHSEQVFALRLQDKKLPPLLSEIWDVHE

Row | Structure (SMILES) | outcome
1 | CCCCC(CC)COCCO (stereo not given) | inactive
2 | N#CCCNCCC#N | inactive
3 | O=C(O)C1=NN(c2ccc(S(=O)(=O)O)cc2)C(=O)C1 | inactive
4 | CCCCCCCCOC(=O)c1ccc(O)cc1 | inactive
5 | CC(C)(O)C(=O)c1ccc(OCCO)cc1 | inactive
6 | CC(C)COC(=O)c1ccccc1O | inactive
7 | OC[C@H]1O[C@@H](O[C@H]2[C@H](O)[C@@H](O)[C@H](O)O[C@@H]2CO)[C@H](O)[C@@H](O)[C@H]1O | inactive
8 | CC(=O)OC(C)(C)C1CC=C(C)CC1 (stereo not given) | inactive
9 | COc1ccccc1O | inactive
10 | CCCCCCCCCCCCCCCCCC(=O)OCCCCCCCCCCCCCC(C)C | inactive
11 | CC1=CC(O)CC(C)(C)C1 (stereo not given) | inactive
12 | C=CC(C)(CCC=C(C)C)OC(=O)CC (stereo not given) | inactive
13 | CC(C)(CO)CO | inactive
14 | Nc1ccn([C@H]2CC[C@@H](CO)O2)c(=O)n1 | inactive
15 | CC(C)(C)C1CCC(O)CC1 (stereo not given) | inactive
16 | CCO[Si](CCC#N)(OCC)OCC | inactive
17 | O=C(c1ccc(OCCN2CCCCC2)cc1)c1c(-c2ccc(O)cc2)sc2cc(O)ccc12 | inactive
18 | CC1(C)CC(=O)CC(C)(C)N1 | inactive
19 | O=C1OC2(c3ccc(O)cc3Oc3cc(O)ccc32)c2ccccc21 | inactive
20 | CC(=O)c1ccc(O)cc1 | inactive

Row | Structure (SMILES) | outcome
21 | CCCCOCC(C)OCC(C)O (stereo not given) | inactive
22 | CC(C)N1C(=O)c2ccccc2C1=O | inactive
23 | CC(=O)OCC=C(C)CCC=C(C)CCC=C(C)C | inactive
24 | C1COCO1 | inactive
25 | CC/C=C\C#N | inactive
26 | N#CCCCC(C#N)CCC#N (stereo not given) | inactive
27 | CC(C)CCCC(C)(C)O | inactive
28 | C[C@H](CCC(=O)O)[C@H]1CC[C@H]2[C@@H]3CC[C@@H]4C[C@H](O)CC[C@]4(C)[C@H]3CC[C@]12C | inactive
29 | S=c1[nH][nH]c(=S)s1 | inactive
30 | CC=CC(=O)C1=C(C)C=CCC1(C)C | inactive
31 | CCC(C)C1CCCCC1=O (stereo not given) | inactive
32 | O=C(O)c1cc2ccccc2cc1O | inactive
33 | CC1=CC(C)C(C=O)C(C)C1 (stereo not given) (tested in a mixture with another compound) | inactive
34 | CCC(C)(CCCC(C)C)OC(C)=O (stereo not given) | inactive
35 | O=c1cc(-c2ccc(O)cc2)oc2cc(O)cc(O)c12 | inactive
36 | CC1=CC[C@@H]2C[C@H]1C2(C)C | inactive
37 | COc1ccccc1NC(=O)CC(C)=O | inactive
38 | c1ccc2c(c1)-c1ccc3ccc4cccc5cc-2c1c3c45 | inactive
39 | NC(N)=NC(N)=NCCc1ccccc1 | inactive
40 | CC(O)CN (stereo not given) | inactive
